One molecule from PubChem BioAssay AID624396 (The Scripps Research Institute Molecular Screening Center, 2012) can be followed below.

The test relates to BCL2 1863. Briefly: apoptosis induction in cancer cell lines, late-stage follow-up, mechanism study for MCL1-BIM inhibitor project, imaging, DAPI staining, cell line panel, probe (AID 624396). Conditions: DAPI nuclear morphology, at 25 µM, active compounds read high.

The source made the active and inactive calls.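 How the source made its calls: active means over 15% of cells apoptotic at 25 µM, or half-maximal dose of 10 µM or lower; inactive means the rest.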

Consider `CCN1CCN(C(c2ccc(C(F)(F)F)cc2)c2ccc3cccnc3c2O)CC1` (stereo unspecified), for which the apoptosis is 21% (active).
